In PubChem BioAssay (EPA / NIEHS):
Results filed as inconclusive are left out. Active and inactive are the calls of the source. The calls were made as follows, unless noted: active = hit-call score of the fitted dose curve at least 0.9, where 1 is the maximum; inconclusive = response in the unintended direction; inactive = score below 0.9.

How the values were obtained:
[1] = CLD_ACTIN_6hr: CellzDirect (CLD) Gene Expression Assay for Baseline Control (Actin) at 6 hours (AID 2283676);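 also: active means increased actin mRNA relative to DMSO vehicle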
Outline: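 Baseline actin transcript level measured by qNPA (S1 nuclease protection, chemiluminescence) in human hepatocyte cultures 6 h after chemical exposure; 0.2% DMSO vehicle as reference, cytotoxicity noted from morphology.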

[2] = CCTE_Padilla_ZF_144hpf_TERATOSCORE: (Legacy) CCTE's 144 Hour Post-fertilization zebrafish Assay Teratoscore, Padilla Lab (AID 2283679; active = hit-call score of the fitted dose curve at least 0.9, where 1 is the maximum; inactive = score below 0.9;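 as to AC50: zebrafish embryos with chorions exposed by immersion from 6-8 hpf to 5 dpf with daily renewal; teratogenicity score from eye scoring of death hatching and malformations at 144 hpf; higher score means more developmental defects relative to DMSO baseline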)
Outline: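 Larvae scored by eye at 144 hpf for death, hatching and malformations after a day in clean Hanks'. Before that, daily-renewed exposure at 80 uM (0.4% DMSO, 26C) from roughly 6-8 hpf through 5 dpf, 4 embryos per chemical.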

[3] = read-out: Glyceraldehyde-3-phosphate dehydrogenase (Homo sapiens) (UniProt P04406); test: CLD_GAPDH_6hr: CellzDirect (CLD) Gene Expression Assay for Baseline Control (Glyceraldehyde 3-phosphate dehydrogenase) at 6 hours (AID 2283681);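 also: active means increased signal relative to DMSO vehicle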
Outline: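 GAPDH baseline-control readout from qNPA (S1 nuclease digestion, probe hybridization, chemiluminescence) in lysates of cultured human hepatocytes harvested 6 h post-dosing. Chemicals tested at multiple concentrations versus 0.2% DMSO vehicle; microscopy-based cytotoxicity flagged yes/no.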

[4] = read-out: xenobiotic metabolism (CYP1A2), CYP1A2 (gene 1544); test: CLD_CYP1A2_24hr: CellzDirect (CLD) Gene Expression Assay for xenobiotic metabolism (CYP1A2) at 24 hours (AID 2283683)
Outline: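 CYP1A2 mRNA induction measured by quantitative nuclease protection (chemiluminescent) in human primary hepatocytes 24 h after multi-concentration chemical dosing with daily fresh solutions. DMSO (0.2%) baseline; positive-direction fitting; morphology-based cytotoxicity noted.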

[5] = read-out: ABC Transporter (ABCB1), ABCB1 (gene 5243); test: CLD_ABCB1_48hr: CellzDirect (CLD) Gene Expression Assay for ABC Transporter (ABCB1) at 48 hours (AID 2283695);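 as to AC50: potency for induction meaning increase of mRNA over DMSO vehicle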
Outline: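 ABCB1 mRNA was measured by quantitative nuclease protection assay (chemiluminescence) 48 h after dosing. Human hepatocyte cultures from two separate donors received fresh dosing solutions daily for two days, with 0.2% DMSO as vehicle. Positive-direction fit against DMSO.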

[6] = read-out: glucuronosyltransferase (UGT1A1), UGT1A1 (gene 54658); test: CLD_UGT1A1_24hr: CellzDirect (CLD) Gene Expression Assay for glucuronosyltransferase (UGT1A1) at 24 hours (AID 2283696)
Outline: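 UGT1A1 transcript induction was measured by quantitative nuclease protection assay (chemiluminescence) in human hepatocyte cultures 24 h after daily fresh dosing, with 0.2% DMSO as vehicle and baseline.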

[7] = read-out: Cytochrome P450 2B6 (Homo sapiens) (UniProt P20813); test: CLD_CYP2B6_48hr: CellzDirect (CLD) Gene Expression Assay for xenobiotic metabolism (CYP2B6) at 48 hours (AID 2283699);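 also: actives raise transcript level above DMSO so potency reflects induction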
Outline: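 CYP2B6 transcript induction, read by quantitative nuclease protection (S1 digestion, chemiluminescent detection) 48 h after dosing, is fitted upward against 0.2% DMSO. Cultured human liver primary cells, two donor preparations, received fresh chemical daily over multiple concentrations.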

[8] = CLD_ACTIN_48hr: CellzDirect (CLD) Gene Expression Assay for Baseline Control (Actin) at 48 hours (AID 2283702)
Outline: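 Background-control actin mRNA read by qNPA chemiluminescence at 48 h. Human hepatocyte cultures from two donors received fresh multi-concentration chemical doses daily for two days; 0.2% DMSO served as vehicle baseline.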

[9] = read-out: HMG-CoA synthase (HMGCS2), HMGCS2 (gene 3158); test: CLD_HMGCS2_6hr: CellzDirect (CLD) Gene Expression Assay for HMG-CoA synthase (HMGCS2) at 6 hours (AID 2283682);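 also: actives raise HMGCS2 transcript above the 0.2% DMSO vehicle baseline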
Outline: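 HMGCS2 transcript induction read by quantitative nuclease protection with chemiluminescence, 6 h after dosing of primary human hepatocytes. Baseline was 0.2% DMSO vehicle; phase-contrast morphology gave a yes/no cytotoxicity annotation.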

[10] = read-out: Cytochrome P450 2C9 (Homo sapiens) (UniProt P11712); test: CLD_CYP2C9_24hr: CellzDirect (CLD) Gene Expression Assay for xenobiotic metabolism (CYP2C9) at 24 hours (AID 2283688)
Outline: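 Induction of CYP2C9 mRNA was quantified by quantitative nuclease protection assay (chemiluminescence), gain of signal versus 0.2% DMSO vehicle, 24 h after dosing. Human primary hepatocytes (two donors) received fresh chemical daily at multiple concentrations; morphology-based cytotoxicity flagged yes/no.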

[11] = read-out: ABC Transporter (ABCB11), ABCB11 (gene 8647); test: CLD_ABCB11_48hr: CellzDirect (CLD) Gene Expression Assay for ABC Transporter (ABCB11) at 48 hours (AID 2283697)
Outline: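 Induction of ABCB11 mRNA relative to 0.2% DMSO, measured at 48 h by qNPA chemiluminescence. Cultured human hepatocytes (two donors) received fresh dosing solutions at several concentrations on two consecutive days.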

[12] = read-out: Glyceraldehyde-3-phosphate dehydrogenase (Homo sapiens) (UniProt P04406); test: CLD_GAPDH_24hr: CellzDirect (CLD) Gene Expression Assay for Baseline Control (Glyceraldehyde 3-phosphate dehydrogenase) at 24 hours (AID 2283692)
Outline: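 GAPDH baseline-control readout: qNPA chemiluminescent mRNA signal in human primary hepatocytes harvested 24 h after daily dosing, normalised to 0.2% DMSO with positive fitting direction; cytotoxicity annotated by phase-contrast morphology.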

[13] = read-out: Cytochrome P450 2C19 (Homo sapiens) (UniProt P33261); test: CLD_CYP2C19_48hr: CellzDirect (CLD) Gene Expression Assay for xenobiotic metabolism (CYP2C19) at 48 hours (AID 2283700);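 also: fitted upward so actives raise CYP2C19 mRNA above the 0.2% DMSO vehicle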
Outline: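 CYP2C19 mRNA induction read by chemiluminescent quantitative nuclease protection assay after 48 h, with fresh compound added daily for two days to cultured human liver hepatocytes. Activity fitted upward against 0.2% DMSO vehicle.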

[14] = read-out: xenobiotic metabolism (CYP1A2), CYP1A2 (gene 1544); test: CLD_CYP1A2_48hr: CellzDirect (CLD) Gene Expression Assay for xenobiotic metabolism (CYP1A2) at 48 hours (AID 2283703)
Outline: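 Cytotoxicity was flagged yes/no from morphology, while CYP1A2 transcript induction was detected by qNPA chemiluminescence after a 48-hour exposure. Human primary hepatocyte cultures from separate donors received fresh dosing solutions daily over two days, with 0.2% DMSO as vehicle and baseline.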

[15] = read-out: HMG-CoA synthase (HMGCS2), HMGCS2 (gene 3158); test: CLD_HMGCS2_24hr: CellzDirect (CLD) Gene Expression Assay for HMG-CoA synthase (HMGCS2) at 24 hours (AID 2283691)
Outline: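 qNPA with S1 nuclease digestion and chemiluminescent detection gave HMGCS2 transcript levels, fitted upward against 0.2% DMSO vehicle. Cultured human hepatocytes (two donors) received fresh compound daily and were harvested at 24 h; phase-contrast morphology flagged cytotoxicity.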

[16] = read-out: Cytochrome P450 2B6 (Homo sapiens) (UniProt P20813); test: CLD_CYP2B6_6hr: CellzDirect (CLD) Gene Expression Assay for xenobiotic metabolism (CYP2B6) at 6 hours (AID 2283677);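 also: actives raise CYP2B6 transcript above DMSO baseline so AC50 marks an inducer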
Outline: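 CYP2B6 transcript levels, read by chemiluminescent qNPA, were fitted for increase versus DMSO baseline; cultured human liver hepatocytes from two donor preparations were harvested 6 h after exposure to test chemicals at multiple concentrations.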

[17] = read-out: Cytochrome P450 2B6 (Homo sapiens) (UniProt P20813); test: CLD_CYP2B6_24hr: CellzDirect (CLD) Gene Expression Assay for xenobiotic metabolism (CYP2B6) at 24 hours (AID 2283686)
Outline: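 qNPA chemiluminescent measurement of mRNA at 24 hours in human primary hepatocyte cultures from two donor preparations, with daily fresh dosing and 0.2% DMSO vehicle as baseline. Morphology-based cytotoxicity flagged yes/no.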

Measured: AC50

Glyceraldehyde-3-phosphate dehydrogenase (Homo sapiens), sequence (P04406 whole entry, looked up): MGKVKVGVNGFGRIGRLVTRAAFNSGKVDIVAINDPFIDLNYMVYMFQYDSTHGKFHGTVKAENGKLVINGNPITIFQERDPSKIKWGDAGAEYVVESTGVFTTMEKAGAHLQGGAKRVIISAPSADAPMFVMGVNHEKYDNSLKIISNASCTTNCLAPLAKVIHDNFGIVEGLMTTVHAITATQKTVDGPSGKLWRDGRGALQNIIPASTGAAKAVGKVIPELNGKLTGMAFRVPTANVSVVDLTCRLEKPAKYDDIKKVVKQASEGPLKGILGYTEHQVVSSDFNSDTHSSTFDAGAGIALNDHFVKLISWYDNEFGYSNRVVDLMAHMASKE
Cytochrome P450 2C19 (Homo sapiens), sequence (P33261 whole entry, looked up): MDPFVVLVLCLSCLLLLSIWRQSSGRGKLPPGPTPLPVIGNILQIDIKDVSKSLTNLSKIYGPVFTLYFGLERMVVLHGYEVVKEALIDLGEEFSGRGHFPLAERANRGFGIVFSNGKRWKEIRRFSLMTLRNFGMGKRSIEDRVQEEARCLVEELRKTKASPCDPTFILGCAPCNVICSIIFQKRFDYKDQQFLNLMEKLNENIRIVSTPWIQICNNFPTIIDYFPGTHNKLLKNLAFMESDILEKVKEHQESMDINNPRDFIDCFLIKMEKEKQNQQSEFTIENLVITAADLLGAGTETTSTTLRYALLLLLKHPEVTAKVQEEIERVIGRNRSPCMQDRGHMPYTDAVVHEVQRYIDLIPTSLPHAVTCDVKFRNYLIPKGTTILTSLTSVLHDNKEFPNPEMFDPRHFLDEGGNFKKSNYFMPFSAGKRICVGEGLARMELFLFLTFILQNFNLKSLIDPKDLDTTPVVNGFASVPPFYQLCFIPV

OC(c1ccc(Cl)cc1)(c1cncnc1)c1ccccc1Cl (centres undefined)
active: [2] 32.2 µM | [5] 17.2 µM | [7] 0.483 µM
inactive: [1] | [3] | [4] | [6] | [8]

COC(=O)N(OC)c1ccccc1COc1ccn(-c2ccc(Cl)cc2)n1
inactive: [3] | [9] | [10] | [5] | [6] | [7]
active: [2] 0.192 µM | [4] 0.545 µM | [11] 35.7 µM

COP(N)(=O)SC (centres undefined)
inactive: [1] | [2] | [9] | [10] | [12] | [13] | [8] | [14]

C=CCC1=C(C)[C@@H](OC(=O)[C@@H]2[C@@H](C=C(C)C)C2(C)C)CC1=O
inactive: [3] | [9] | [4] | [10] | [5] | [13]
active: [2] 3.51 µM | [6] 20 µM | [7] 4.38 µM

Fc1ccc(Oc2ccnc3cc(Cl)cc(Cl)c23)cc1
inactive: [5] | [6] | [7]
active: [2] 5.83 µM | [4] 2.84 µM

CC(C)(C)c1ccc(CSc2cnn(C(C)(C)C)c(=O)c2Cl)cc1
not listed: [2] | [10] | [12] | [14] | [15] | [16] | [17]
inactive: all other assays above

CC(C)Oc1cc(-n2nc(C(C)(C)C)oc2=O)c(Cl)cc1Cl
inactive: [1] | [3] | [5] | [6]
active: [2] 9.05 µM | [4] 4.14 µM | [7] 2.67 µM

CS/C(C)=N/OC(=O)N(C)SN(C)C(=O)O/N=C(\C)SC
active: [2] 32.7 µM
inactive: [1] | [3] | [10] | [15] | [5] | [6] | [11] | [13] | [8]

CCCCNC(=O)OCC#CI
active: [2] 0.664 µM
not listed: [1] | [9] | [11] | [14] | [16] | [17]
inactive: all other assays above

CNC(=O)ON=CC(C)(C)SC
active: [2] 65.3 µM
inactive: [1] | [3] | [4] | [10] | [5] | [6] | [7] | [8]

Oc1ccccc1-c1ccccc1
active: [2] 53.4 µM | [4] 20 µM | [17] 6.24 µM | [7] 8.64 µM
not listed: [1] | [5] | [8] | [9] | [14]
inactive: all other assays above

CCOc1cc(Oc2ccc(C(F)(F)F)cc2Cl)ccc1[N+](=O)[O-]
active: [2] 13 µM | [4] 5.69 µM | [7] 1.83 µM
inactive: [3] | [9] | [5] | [6] | [13]

COP(=S)(OC)Oc1nc(Cl)c(Cl)cc1Cl
active: [2] 34.7 µM | [4] 4.43 µM | [7] 7.69 µM | [14] 5.26 µM
inactive: [1] | [3] | [10] | [15] | [12] | [5] | [6]

CNC(=S)S
inactive: [3] | [9] | [4] | [12] | [8]

N#Cc1nn(-c2c(Cl)cc(C(F)(F)F)cc2Cl)c(N)c1S(=O)C(F)(F)F (centres undefined)
active: [2] 31.1 µM | [5] 4.65 µM | [7] 1.9 µM
inactive: [3] | [9] | [6] | [8]
